# From PubChem BioAssay (EPA / NIEHS)
# Results filed as inconclusive are left out. Calls of active or inactive are those of the source. The calls were made as follows, unless noted: active = hit-call score of the fitted dose curve at least 0.9, where 1 is the maximum; inactive = score below 0.9.
# Tests used:
# [1] = ATG_TAL_CIS: Attagene CIS-FACTORIAL HepG2 Assay for human TAL Basal Promoter (AID 2282966); conditions: HepG2 Attagene cis-factorial TAL promoter reporter; actives raise or lower the signal;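 also: background control endpoint measuring basal TAL promoter reporter mRNA not a specific factor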
# How it was run: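 HepG2 cells transiently transfected with multiplexed cis-promoter reporter units, dosed 24 h. Reporter mRNA quantified by RT-PCR, 6-FAM labelling, HpaI digestion and capillary electrophoresis; TAL basal promoter serves as background control, fitted bidirectionally versus DMSO.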
# [2] = ATG_TGFb_CIS: Attagene CIS-FACTORIAL HepG2 Assay for human Transforming Growth Factor (TGF) (AID 2282967); conditions: HepG2 Attagene CIS TGFb reporter, mRNA transcription; actives raise or lower the signal
# How it was run: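 Endogenous TGFB1-linked transcription factor activity read as reporter mRNA via RT-PCR and capillary electrophoresis, 24 h after dosing transiently transfected HepG2 cells. Gain or loss of signal fitted relative to DMSO.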
# [3] = ATG_VDRE_CIS: Attagene CIS-FACTORIAL HepG2 Assay for human Vitamin D Receptor Element (VDRE) (AID 2282968); conditions: HepG2 VDRE cis-reporter transcription, actives raise or lower the signal
# How it was run: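 Cell-based multiplexed reporter format in human liver HepG2 cells, 24 h post-dose. Fluorescence from capillary electrophoresis of reporter cDNA gives the signal, with DMSO as negative control and baseline.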
# [4] = molecular target: Steroid hormone receptor ERR1 (Homo sapiens) (UniProt P11474); assay: ATG_ERRa_TRANS: Attagene TRANS-FACTORIAL HepG2 Assay for human Estrogen-Related Receptor alpha (ERRa) (AID 2282971; active = hit-call score of the fitted dose curve at least 0.9, where 1 is the maximum); conditions: HepG2 Attagene TRANS reporter, ERRa transactivation
# Sequence of Steroid hormone receptor ERR1 (Homo sapiens) (P11474 whole entry, looked up, the tested form may be a part): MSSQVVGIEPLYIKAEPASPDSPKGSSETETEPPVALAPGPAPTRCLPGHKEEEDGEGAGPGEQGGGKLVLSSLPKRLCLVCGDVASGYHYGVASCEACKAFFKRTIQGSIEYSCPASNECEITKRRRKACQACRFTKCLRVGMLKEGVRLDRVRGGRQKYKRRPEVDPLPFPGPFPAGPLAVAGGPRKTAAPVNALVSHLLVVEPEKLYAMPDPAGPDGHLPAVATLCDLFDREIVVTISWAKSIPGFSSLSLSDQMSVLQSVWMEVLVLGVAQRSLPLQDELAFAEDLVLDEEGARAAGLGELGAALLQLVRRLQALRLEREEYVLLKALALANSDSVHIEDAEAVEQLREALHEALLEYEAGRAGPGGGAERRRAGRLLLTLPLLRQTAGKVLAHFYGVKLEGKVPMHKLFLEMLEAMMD
# How it was run: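 HepG2 cells transiently transfected with GAL4-UAS reporter units and chimeric NR-Gal4 constructs; after 24 hour compound incubation, reporter mRNA quantified by RT-PCR, fluorescent labelling and capillary electrophoresis, gain of signal versus DMSO.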
# [5] = ATG_M_19_TRANS: Attagene TRANS-FACTORIAL HepG2 Assay for M19 Transcription Factor (Internal Marker) (AID 2282974; active = hit-call score of the fitted dose curve at least 0.9, where 1 is the maximum); conditions: HepG2 Attagene TRANS-FACTORIAL M19 internal marker reporter
# How it was run: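 Transfected HepG2 (GAL4-UAS MRTUs), 24 h compound, TriZol RNA, DNase-treated RT, reporter PCR, FAM label, HpaI digest, CE fluorescence; gain vs DMSO.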
# [6] = molecular target: Estrogen receptor (Homo sapiens) (UniProt P03372); assay: ATG_ERa_TRANS: Attagene TRANS-FACTORIAL HepG2 Assay for human Estrogen Receptor alpha (ERa) (AID 2282970; active = hit-call score of the fitted dose curve at least 0.9, where 1 is the maximum); conditions: HepG2 Attagene TRANS ERa GAL4 reporter, mRNA
# Sequence of Estrogen receptor (Homo sapiens) (P03372 whole entry, looked up, the tested form may be a part): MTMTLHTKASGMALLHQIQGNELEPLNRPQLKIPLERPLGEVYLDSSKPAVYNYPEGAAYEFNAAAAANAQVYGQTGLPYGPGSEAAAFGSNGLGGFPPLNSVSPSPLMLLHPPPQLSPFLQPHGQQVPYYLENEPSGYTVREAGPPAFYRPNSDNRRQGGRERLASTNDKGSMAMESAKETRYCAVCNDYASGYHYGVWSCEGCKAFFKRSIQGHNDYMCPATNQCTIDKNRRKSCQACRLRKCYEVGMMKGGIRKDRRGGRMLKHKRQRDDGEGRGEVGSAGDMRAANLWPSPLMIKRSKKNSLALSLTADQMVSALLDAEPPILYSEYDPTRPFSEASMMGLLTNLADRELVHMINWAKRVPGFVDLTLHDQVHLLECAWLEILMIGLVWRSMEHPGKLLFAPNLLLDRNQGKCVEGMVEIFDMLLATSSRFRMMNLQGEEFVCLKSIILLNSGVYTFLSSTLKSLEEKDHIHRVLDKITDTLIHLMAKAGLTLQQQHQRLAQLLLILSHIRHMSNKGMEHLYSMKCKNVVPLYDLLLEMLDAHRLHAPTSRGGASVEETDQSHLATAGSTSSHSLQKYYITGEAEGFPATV
# How it was run: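 HepG2 cells transiently transfected with multiplexed GAL4-UAS reporter units read out chimeric NR-Gal4 activity. After 24 h compound exposure, reporter mRNA was quantified by RT-PCR, 6-FAM labeling, HpaI digestion and capillary electrophoresis, relative to DMSO.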
# [7] = molecular target: X-box-binding protein 1 (Homo sapiens) (UniProt P17861); assay: ATG_Xbp1_CIS: Attagene CIS-FACTORIAL HepG2 Assay for human X-box Binding Protein 1 (XBP1) (AID 2282972); conditions: HepG2 XBP1 cis-element reporter, Attagene multiplex; actives raise or lower the signal
# Sequence of X-box-binding protein 1 (Homo sapiens) (P17861 whole entry, looked up): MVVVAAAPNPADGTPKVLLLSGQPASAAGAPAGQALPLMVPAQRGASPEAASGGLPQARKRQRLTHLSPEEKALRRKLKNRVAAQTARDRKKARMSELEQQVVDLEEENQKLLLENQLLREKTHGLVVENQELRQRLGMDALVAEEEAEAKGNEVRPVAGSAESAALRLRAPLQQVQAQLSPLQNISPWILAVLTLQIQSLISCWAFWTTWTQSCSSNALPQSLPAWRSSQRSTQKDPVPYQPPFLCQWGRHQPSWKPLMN
# How it was run: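 HepG2 cells transiently transfected with cis-regulated multiple reporter transcription units; endogenous transcription factor activity measured 24 hours after chemical dosing. Reporter mRNA quantified by RT-PCR, 6-FAM primer extension, HpaI digestion and capillary electrophoresis; bidirectional fitting versus DMSO.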
# [8] = ATG_GAL4_TRANS: Attagene TRANS-FACTORIAL HepG2 Assay for GAL4 (Internal Marker) (AID 2282976; active = hit-call score of the fitted dose curve at least 0.9, where 1 is the maximum); conditions: HepG2 Attagene TRANS GAL4 internal marker reporter
# How it was run: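 Background-control readout: GAL4-UAS reporter transcript in transiently transfected HepG2 cells after 24 h compound exposure. Measured by RT-PCR, 6-FAM primer extension, HpaI digest and capillary electrophoresis; gain-of-signal fit versus DMSO.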
# [9] = molecular target: Nuclear receptor subfamily 1 group I member 3 (Homo sapiens) (UniProt Q14994); assay: ATG_CAR_TRANS: Attagene TRANS-FACTORIAL HepG2 Assay for human Constitutive Androstane Receptor (CAR) (AID 2282969; active = hit-call score of the fitted dose curve at least 0.9, where 1 is the maximum;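 also: activators raise reporter mRNA above DMSO so AC50 marks induction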); conditions: HepG2 Attagene TRANS-FACTORIAL CAR reporter
# Sequence of Nuclear receptor subfamily 1 group I member 3 (Homo sapiens) (Q14994 whole entry, looked up, the tested form may be a part): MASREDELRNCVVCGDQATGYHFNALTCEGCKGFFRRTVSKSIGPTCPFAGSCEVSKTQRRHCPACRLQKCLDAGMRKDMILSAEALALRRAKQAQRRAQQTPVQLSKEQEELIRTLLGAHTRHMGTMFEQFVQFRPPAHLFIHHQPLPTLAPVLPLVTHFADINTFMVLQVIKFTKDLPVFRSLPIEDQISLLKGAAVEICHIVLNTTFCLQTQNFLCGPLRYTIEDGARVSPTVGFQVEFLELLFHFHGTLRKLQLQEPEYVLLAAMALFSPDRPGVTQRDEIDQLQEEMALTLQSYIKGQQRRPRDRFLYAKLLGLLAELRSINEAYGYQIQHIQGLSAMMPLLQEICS
# How it was run: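 HepG2 cells transiently transfected with GAL4-UAS reporter units; TRANS format reads activity of exogenous chimeric NR-Gal4 protein. After 24 h dosing, reporter mRNA quantified by RT-PCR, 6-FAM labelling and capillary electrophoresis; gain of signal fitted against DMSO.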
# [10] = molecular target: Estrogen-related receptor gamma (Homo sapiens) (UniProt P62508); assay: ATG_ERRg_TRANS: Attagene TRANS-FACTORIAL HepG2 Assay for human Estrogen-Related Receptor gamma (ERRg) (AID 2282977; active = hit-call score of the fitted dose curve at least 0.9, where 1 is the maximum;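 also: hits increase reporter signal over DMSO so potencies reflect activators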); conditions: HepG2 Attagene TRANS reporter, ERRg transactivation
# Sequence of Estrogen-related receptor gamma (Homo sapiens) (P62508 whole entry, looked up, the tested form may be a part): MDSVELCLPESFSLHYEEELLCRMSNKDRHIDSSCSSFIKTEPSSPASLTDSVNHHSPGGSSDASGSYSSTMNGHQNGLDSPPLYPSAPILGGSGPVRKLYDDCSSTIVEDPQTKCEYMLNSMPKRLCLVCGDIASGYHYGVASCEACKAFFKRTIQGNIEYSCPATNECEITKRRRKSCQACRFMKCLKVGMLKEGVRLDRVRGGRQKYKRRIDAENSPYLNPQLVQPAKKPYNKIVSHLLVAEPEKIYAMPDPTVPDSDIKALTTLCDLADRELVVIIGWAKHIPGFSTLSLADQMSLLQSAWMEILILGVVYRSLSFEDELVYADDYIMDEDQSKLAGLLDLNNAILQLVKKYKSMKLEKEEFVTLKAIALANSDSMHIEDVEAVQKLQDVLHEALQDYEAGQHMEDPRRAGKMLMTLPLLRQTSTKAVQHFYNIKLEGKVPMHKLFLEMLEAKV
# How it was run: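 HepG2 cells transiently transfected with multiplexed GAL4-UAS reporter units and chimeric NR-Gal4 constructs were exposed to test chemicals for 24 h. Reporter mRNA was measured by RT-PCR, 6-FAM primer extension, HpaI digestion and capillary electrophoresis; gain-of-signal versus DMSO.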
smiles,measurement,setting,value
COC(=O)c1ccccc1N,outcome,[1],inactive
same,outcome,[2],inactive
same,outcome,[3],inactive
same,outcome,[4],inactive
same,outcome,[5],inactive
[O-][Cl+]O,outcome,[1],inactive
same,outcome,[2],inactive
same,outcome,[3],inactive
same,outcome,[6],inactive
same,outcome,[4],inactive
same,outcome,[7],inactive
same,outcome,[5],inactive
same,outcome,[8],inactive
Oc1ccccc1Cl,outcome,[1],inactive
same,outcome,[2],inactive
same,outcome,[3],inactive
same,outcome,[9],inactive
same,outcome,[7],inactive
OCCCBr,outcome,[1],inactive
same,outcome,[2],inactive
same,outcome,[3],inactive
same,outcome,[6],inactive
same,outcome,[4],inactive
same,outcome,[7],inactive
CC(C)(OOC(C)(C)c1ccccc1)c1ccccc1,AC50,[1],142 µM (active)
same,outcome,[2],inactive
same,AC50,[3],26.2 µM (active)
same,outcome,[9],inactive
same,AC50,[7],62.5 µM (active)
Nc1ccc(N=Nc2ccccc2)cc1,AC50,[1],100 µM (active)
same,outcome,[2],inactive
same,AC50,[3],54 µM (active)
same,AC50,[6],33 µM (active)
same,outcome,[4],inactive
same,outcome,[5],inactive
same,outcome,[10],inactive
CCCCC(CC)COC(=O)c1ccc(C(=O)OCC(CC)CCCC)c(C(=O)OCC(CC)CCCC)c1 (configuration not stated),outcome,[1],inactive
same,outcome,[2],inactive
same,outcome,[3],inactive
same,outcome,[9],inactive
same,outcome,[5],inactive
same,outcome,[8],inactive
CCCCCOC(=O)c1ccccc1C(=O)OCCCCC,outcome,[1],inactive
same,outcome,[2],inactive
same,AC50,[3],89.8 µM (active)
same,outcome,[9],inactive
same,outcome,[6],inactive
same,outcome,[8],inactive
CC(O)CCO (configuration not stated),outcome,[1],inactive
same,outcome,[2],inactive
same,outcome,[3],inactive
same,outcome,[9],inactive
same,outcome,[7],inactive
CC(C)(C)OOC(C)(C)CCC(C)(C)OOC(C)(C)C,outcome,[1],inactive
same,outcome,[2],inactive
same,outcome,[3],inactive
same,outcome,[9],inactive
same,outcome,[4],inactive
same,outcome,[10],inactive
Clc1ccc(C(c2ccc(Cl)cc2)C(Cl)(Cl)Cl)cc1,outcome,[1],inactive
same,outcome,[2],inactive
same,outcome,[3],inactive
same,outcome,[4],inactive
same,outcome,[5],inactive
same,outcome,[8],inactive
CNC(=O)Oc1cccc2c1OC(C)(C)C2,outcome,[1],inactive
same,outcome,[2],inactive
same,outcome,[3],inactive
same,outcome,[9],inactive
same,outcome,[6],inactive
same,outcome,[7],inactive
same,outcome,[5],inactive
Cc1ccc(N)c(N)c1,outcome,[1],inactive
same,outcome,[2],inactive
same,outcome,[3],inactive
same,outcome,[7],inactive
CCOC(=O)[C@]1(c2ccccc2)Oc2ccccc2[C@@H]1N,AC50,[1],61.8 µM (active)
same,AC50,[2],15.6 µM (active)
same,AC50,[3],15.8 µM (active)
same,outcome,[9],inactive
same,outcome,[5],inactive
OCCOCCO,outcome,[1],inactive
same,outcome,[2],inactive
same,outcome,[3],inactive
same,outcome,[9],inactive
same,outcome,[7],inactive
same,outcome,[5],inactive
